Measurements published in the supplement of paper PMC11732987, “Enantioselective OTUD7B fragment discovery through chemoproteomics screening and high-throughput optimisation” (Communications Chemistry, 2025).

How the values were obtained:
Assay in all cases: log2 ratio of Biotin-Ahx-Ub-VS probe labelling (fragment/DMSO); higher = less target engagement (more negative = stronger competition), active = hit call of the paper (q ≤ 0.05, log2 ratio ≤ -1)
Conditions in all cases: compound concentration: 200 uM; treatment time: 3 h
USP16 = USP16 (UniProt Q9Y5T5)
Sequence of USP16 (Q9Y5T5 whole entry, looked up, the tested form may be a part): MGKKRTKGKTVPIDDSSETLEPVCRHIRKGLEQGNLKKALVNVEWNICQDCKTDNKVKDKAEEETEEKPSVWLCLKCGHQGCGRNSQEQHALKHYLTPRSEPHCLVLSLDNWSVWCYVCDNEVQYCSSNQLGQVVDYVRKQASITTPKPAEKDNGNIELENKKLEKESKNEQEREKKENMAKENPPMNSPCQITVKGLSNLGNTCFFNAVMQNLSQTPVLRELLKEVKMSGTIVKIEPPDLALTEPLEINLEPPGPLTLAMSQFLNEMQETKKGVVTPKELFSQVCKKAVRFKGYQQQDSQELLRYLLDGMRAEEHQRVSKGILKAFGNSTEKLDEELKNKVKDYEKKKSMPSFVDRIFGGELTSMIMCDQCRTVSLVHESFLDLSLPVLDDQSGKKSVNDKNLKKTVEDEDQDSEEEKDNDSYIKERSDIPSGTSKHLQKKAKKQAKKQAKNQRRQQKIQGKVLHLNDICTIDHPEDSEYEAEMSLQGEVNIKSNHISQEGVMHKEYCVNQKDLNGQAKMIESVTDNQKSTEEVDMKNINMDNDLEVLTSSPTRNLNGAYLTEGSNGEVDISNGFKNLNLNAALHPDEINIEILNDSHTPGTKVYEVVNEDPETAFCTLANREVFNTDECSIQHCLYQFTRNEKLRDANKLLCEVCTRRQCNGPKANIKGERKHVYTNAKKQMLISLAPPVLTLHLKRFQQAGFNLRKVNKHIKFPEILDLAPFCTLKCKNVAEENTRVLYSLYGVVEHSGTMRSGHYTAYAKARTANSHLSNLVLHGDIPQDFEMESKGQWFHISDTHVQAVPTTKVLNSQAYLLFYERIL
Method in brief: (§1)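 Global-median-normalised Spectronaut label-free quantities were compared by unpaired t-test, and values are average log2 ratios of fragment over vehicle. Only proteins with ≥2 unique peptides were used. HEK293T lysate (495 µg per sample) was treated in triplicate with fragment at 200 µM or vehicle for 3 h and then with Biotin-Ahx-Ub-VS at 0.5 µM final for 1 h. Labelled DUBs were then NeutrAvidin-enriched, digested with LysC and trypsin, and run by diaPASEF LC-MS/MS.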

USP19 = target: T1, USP19 (UniProt O94966)
T1 sequence (whole entry): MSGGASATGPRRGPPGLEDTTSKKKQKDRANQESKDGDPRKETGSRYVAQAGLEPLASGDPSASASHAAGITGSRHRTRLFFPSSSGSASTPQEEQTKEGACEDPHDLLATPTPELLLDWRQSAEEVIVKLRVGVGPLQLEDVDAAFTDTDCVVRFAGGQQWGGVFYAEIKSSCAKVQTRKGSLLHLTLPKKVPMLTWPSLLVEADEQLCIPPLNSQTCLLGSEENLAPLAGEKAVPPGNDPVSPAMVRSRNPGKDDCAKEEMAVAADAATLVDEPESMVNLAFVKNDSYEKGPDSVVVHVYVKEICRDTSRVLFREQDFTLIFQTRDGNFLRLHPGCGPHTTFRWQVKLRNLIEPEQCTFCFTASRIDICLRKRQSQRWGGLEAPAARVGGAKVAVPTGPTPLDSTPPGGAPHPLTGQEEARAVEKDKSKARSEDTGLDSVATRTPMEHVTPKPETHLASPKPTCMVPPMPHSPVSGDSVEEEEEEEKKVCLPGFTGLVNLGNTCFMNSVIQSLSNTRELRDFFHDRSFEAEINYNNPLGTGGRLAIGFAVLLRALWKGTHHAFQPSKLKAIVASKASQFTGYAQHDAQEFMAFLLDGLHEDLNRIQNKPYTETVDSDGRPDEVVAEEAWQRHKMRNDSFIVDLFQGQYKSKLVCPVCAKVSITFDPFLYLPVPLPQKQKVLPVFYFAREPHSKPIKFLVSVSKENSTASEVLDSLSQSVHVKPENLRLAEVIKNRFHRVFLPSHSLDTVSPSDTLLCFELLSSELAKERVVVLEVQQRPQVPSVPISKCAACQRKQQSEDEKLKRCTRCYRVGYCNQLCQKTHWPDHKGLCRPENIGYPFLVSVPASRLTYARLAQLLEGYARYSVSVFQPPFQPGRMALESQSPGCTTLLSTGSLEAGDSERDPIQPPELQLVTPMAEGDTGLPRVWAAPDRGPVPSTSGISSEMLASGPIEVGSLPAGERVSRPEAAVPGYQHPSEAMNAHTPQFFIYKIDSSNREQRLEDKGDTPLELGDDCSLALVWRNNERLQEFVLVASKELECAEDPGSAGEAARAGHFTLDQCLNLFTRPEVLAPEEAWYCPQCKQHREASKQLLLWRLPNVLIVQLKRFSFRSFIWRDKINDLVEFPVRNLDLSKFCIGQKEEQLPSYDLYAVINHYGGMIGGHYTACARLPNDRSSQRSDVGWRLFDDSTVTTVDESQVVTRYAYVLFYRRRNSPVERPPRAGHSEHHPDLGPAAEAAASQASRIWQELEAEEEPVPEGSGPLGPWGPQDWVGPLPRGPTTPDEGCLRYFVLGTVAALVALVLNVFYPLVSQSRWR
Method in brief: as §1

USP24 = USP24 (UniProt Q9UPU5)
Sequence of USP24 (Q9UPU5 whole entry): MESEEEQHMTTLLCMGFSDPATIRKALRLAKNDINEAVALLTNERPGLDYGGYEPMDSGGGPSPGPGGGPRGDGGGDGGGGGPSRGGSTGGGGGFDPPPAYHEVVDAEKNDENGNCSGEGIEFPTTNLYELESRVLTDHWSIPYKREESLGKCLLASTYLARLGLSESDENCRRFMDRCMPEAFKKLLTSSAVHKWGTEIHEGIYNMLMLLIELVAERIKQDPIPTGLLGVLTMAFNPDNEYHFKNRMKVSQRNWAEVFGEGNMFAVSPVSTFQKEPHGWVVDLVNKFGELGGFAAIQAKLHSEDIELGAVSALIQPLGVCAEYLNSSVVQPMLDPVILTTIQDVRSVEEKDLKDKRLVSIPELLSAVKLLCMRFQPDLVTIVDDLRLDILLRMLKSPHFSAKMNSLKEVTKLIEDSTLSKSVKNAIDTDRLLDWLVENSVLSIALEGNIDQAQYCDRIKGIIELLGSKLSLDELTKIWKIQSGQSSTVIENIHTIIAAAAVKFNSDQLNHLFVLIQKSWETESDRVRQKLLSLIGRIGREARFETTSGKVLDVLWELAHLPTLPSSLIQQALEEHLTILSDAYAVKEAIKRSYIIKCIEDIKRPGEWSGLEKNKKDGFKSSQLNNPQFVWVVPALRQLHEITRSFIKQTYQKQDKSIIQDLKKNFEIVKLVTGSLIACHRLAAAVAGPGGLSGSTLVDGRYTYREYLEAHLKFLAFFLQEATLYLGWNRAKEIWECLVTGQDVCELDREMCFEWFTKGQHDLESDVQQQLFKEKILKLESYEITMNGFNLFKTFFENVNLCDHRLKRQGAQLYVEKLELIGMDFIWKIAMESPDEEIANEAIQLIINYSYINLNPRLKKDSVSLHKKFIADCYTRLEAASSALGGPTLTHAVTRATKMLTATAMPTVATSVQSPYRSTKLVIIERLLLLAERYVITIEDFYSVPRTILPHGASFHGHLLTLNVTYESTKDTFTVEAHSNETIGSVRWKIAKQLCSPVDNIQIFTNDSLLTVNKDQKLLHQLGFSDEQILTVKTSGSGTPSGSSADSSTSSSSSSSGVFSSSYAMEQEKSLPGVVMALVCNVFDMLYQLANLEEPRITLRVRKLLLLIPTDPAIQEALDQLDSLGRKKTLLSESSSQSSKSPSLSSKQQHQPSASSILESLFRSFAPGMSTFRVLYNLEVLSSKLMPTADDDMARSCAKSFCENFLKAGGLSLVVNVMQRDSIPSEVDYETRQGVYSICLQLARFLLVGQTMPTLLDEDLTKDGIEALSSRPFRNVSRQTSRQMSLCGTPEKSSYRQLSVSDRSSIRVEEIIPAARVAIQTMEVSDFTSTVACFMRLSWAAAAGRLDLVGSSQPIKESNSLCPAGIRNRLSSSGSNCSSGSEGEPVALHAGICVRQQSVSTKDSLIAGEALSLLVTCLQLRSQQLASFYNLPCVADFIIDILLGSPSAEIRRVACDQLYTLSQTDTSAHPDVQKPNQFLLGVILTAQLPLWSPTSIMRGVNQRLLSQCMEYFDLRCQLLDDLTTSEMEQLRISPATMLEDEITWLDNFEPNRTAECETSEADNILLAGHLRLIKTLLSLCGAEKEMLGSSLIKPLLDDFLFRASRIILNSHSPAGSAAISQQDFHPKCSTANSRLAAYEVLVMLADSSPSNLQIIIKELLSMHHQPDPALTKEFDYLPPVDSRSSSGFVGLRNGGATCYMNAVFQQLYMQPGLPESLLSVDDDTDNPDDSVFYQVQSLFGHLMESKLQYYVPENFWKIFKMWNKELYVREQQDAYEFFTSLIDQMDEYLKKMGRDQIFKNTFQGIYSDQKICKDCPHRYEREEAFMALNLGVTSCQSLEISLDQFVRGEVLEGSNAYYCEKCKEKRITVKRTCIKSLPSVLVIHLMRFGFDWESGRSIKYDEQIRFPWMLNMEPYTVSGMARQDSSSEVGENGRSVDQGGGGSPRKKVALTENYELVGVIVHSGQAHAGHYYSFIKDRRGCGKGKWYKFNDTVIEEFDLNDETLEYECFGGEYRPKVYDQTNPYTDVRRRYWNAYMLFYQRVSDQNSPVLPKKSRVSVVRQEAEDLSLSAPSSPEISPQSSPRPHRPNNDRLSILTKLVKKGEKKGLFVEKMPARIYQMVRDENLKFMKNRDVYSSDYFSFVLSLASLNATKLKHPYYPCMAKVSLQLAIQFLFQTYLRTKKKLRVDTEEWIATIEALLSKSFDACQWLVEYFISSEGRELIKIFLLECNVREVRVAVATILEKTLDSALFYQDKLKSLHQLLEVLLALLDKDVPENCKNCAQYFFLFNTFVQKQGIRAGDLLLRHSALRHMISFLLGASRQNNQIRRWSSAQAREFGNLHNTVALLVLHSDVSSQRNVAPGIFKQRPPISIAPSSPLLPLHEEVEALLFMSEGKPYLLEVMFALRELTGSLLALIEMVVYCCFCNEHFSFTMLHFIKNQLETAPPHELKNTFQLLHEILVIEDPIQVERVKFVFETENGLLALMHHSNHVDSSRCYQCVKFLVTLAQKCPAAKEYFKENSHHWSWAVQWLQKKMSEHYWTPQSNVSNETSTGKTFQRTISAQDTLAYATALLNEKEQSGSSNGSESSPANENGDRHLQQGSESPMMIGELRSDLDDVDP
Method in brief: as §1

USP25 = target: T2, USP25 (UniProt Q9UHP3)
T2 sequence (whole entry): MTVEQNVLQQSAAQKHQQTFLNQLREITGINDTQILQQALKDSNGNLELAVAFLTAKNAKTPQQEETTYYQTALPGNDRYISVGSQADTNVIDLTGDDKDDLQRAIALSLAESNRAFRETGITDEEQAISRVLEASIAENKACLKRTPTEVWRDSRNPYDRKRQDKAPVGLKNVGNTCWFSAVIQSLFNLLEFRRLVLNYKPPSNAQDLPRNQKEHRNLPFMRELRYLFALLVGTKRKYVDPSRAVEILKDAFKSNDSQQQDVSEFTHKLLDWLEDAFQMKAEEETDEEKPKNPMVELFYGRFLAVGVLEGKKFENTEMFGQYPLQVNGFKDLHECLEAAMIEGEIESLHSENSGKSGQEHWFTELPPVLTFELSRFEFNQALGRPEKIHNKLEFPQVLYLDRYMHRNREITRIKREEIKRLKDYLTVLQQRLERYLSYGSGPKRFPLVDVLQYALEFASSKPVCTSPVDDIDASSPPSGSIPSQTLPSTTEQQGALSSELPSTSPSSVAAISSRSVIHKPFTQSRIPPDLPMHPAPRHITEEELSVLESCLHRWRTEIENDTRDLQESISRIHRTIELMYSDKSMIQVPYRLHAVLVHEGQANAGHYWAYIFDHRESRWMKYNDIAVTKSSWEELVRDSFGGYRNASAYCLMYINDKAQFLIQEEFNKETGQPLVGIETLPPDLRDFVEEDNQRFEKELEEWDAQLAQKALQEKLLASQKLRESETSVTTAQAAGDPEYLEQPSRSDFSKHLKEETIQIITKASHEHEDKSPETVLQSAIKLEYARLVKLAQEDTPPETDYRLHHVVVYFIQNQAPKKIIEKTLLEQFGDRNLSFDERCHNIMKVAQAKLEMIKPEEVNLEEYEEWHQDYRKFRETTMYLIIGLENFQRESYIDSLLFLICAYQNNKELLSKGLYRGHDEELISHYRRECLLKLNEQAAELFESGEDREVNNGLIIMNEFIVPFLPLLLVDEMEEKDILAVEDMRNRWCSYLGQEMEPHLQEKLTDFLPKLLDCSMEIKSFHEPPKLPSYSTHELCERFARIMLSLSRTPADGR
Method in brief: as §1

USP28 = target: T3, USP28 (UniProt Q96RU2)
T3 sequence (whole entry): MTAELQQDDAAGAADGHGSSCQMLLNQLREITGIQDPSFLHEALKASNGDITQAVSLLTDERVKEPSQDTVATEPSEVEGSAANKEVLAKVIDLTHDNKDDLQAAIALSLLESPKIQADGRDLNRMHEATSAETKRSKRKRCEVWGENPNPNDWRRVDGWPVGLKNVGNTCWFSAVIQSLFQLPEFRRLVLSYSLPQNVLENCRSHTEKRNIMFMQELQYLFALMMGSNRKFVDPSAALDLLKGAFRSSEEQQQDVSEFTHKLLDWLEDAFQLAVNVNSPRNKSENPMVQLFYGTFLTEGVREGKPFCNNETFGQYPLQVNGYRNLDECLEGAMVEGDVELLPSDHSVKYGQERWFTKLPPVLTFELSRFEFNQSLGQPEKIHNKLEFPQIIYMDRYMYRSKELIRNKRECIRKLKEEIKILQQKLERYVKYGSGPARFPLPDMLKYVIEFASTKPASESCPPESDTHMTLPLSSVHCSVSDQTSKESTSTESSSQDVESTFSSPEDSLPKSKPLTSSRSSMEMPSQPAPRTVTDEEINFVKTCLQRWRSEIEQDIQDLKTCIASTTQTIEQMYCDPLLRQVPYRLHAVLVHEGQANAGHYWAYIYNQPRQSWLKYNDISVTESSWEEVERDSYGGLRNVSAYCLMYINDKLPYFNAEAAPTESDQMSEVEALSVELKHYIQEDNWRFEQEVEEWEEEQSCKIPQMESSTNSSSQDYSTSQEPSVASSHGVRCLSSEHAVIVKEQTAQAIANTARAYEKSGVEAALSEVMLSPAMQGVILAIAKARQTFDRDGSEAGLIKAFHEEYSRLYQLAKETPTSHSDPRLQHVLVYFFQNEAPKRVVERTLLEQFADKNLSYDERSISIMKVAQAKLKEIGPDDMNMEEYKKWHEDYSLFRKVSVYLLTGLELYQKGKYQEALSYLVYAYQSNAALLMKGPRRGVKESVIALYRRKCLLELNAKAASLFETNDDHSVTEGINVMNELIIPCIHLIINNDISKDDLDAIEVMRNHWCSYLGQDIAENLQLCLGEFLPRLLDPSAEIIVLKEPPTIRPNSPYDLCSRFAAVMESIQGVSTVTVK
Method in brief: as §1

Measured: log2 ratio of Biotin-Ahx-Ub-VS probe labelling

O=C(CCl)N1CCC(c2ccn[nH]2)C1 (stereo not given)
inactive: USP16 -0.161 | USP19 -0.276 | USP24 -0.326 | USP25 -0.433 | USP28 -0.425
